High-throughput results (PubChem BioAssay)
OTUD3 block: inhibitors of human OTUD3 deubiquitinase. inhibition, % at 25 µM. purified OTUD3, Ub-rhodamine fluorescence, 2 h. hit rate 0.7% among 47,000. OTU domain-containing protein 3 (Homo sapiens), Q5T2D3
USP28 block: inhibitors of human USP28 deubiquitinase. purified USP28, Ub-rhodamine cleavage fluorescence, 30 min. inhibition, % at 25 µM. hit rate 3% among 47,000. AID 1645857, 2021
Target sequence (Q96RU2 whole entry, looked up): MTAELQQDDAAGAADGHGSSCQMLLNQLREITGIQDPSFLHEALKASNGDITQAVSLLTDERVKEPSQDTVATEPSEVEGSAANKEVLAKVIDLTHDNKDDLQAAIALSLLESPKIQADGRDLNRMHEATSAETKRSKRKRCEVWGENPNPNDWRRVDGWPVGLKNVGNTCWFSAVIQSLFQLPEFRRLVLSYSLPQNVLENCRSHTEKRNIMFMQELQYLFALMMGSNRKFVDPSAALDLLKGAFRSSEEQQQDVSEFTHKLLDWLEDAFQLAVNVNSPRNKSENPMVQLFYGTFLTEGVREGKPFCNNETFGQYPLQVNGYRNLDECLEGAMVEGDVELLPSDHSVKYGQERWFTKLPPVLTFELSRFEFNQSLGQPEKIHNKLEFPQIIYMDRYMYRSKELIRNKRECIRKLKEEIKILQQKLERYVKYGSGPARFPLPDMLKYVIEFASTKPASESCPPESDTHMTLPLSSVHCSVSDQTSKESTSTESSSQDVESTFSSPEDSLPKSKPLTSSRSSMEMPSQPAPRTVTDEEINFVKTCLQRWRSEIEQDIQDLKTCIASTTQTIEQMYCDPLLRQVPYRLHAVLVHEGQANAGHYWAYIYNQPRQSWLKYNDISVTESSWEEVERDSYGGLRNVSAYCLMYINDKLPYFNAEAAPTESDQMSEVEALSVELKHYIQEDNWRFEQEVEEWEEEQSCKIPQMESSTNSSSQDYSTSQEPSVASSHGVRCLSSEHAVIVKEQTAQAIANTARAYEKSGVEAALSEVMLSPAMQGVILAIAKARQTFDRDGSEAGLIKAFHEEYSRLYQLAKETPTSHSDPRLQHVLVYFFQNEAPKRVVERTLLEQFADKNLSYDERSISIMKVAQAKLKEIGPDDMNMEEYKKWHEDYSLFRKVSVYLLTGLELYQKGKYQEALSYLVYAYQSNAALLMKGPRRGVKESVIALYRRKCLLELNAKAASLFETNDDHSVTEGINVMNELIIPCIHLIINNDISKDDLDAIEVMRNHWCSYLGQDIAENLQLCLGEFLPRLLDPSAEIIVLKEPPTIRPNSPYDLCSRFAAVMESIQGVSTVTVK
USP8 block: inhibitors of human USP8 deubiquitinase; Ubiquitin carboxyl-terminal hydrolase 8 (Homo sapiens), P40818; purified USP8, Ub-rhodamine cleavage fluorescence, 30 min; inhibition, % at 20 µM; hit rate 4.2% among 47,000
USP17 inh: inhibitors of human USP17 deubiquitinase; Ubiquitin carboxyl-terminal hydrolase 17-like protein 5 (Homo sapiens), A8MUK1; purified USP17, Ub-rhodamine cleavage fluorescence, 3 h; inhibition, % at 50 µM; hit rate 6.5% among 47,000; AID 1645855, 2021
USP30 block: inhibitors of human USP30 deubiquitinase | purified USP30, Ub-rhodamine cleavage fluorescence | inhibition, % at 25 µM | hit rate 5.3% among 47,000
The depositor's hits bear a star; i = inactive; nt = not tested or not shown. In the library only some 13% were active in any assay of this set; here they are far more common. Rule as the data show it: active = inhibition above about 30%; inactive = the rest.

SMILES | OTUD3 block | USP28 block | USP8 block | USP17 inh | USP30 block
CC1=C(c2ccc(F)cc2)S(=O)(=O)NC1=NCC(=O)Nc1ccc(F)cc1F | 1.1 | 2.0 | 1.7 | 35.7* | 54.2*
Cc1ccc(NC(=O)c2ccc(N3CCCCC3)nn2)cc1F | -5.9 | -0.2 | -13.9 | 3.2 | i
Cc1ccccc1CN1CCN(Cc2c[nH]c3ccccc23)CC1 | -3.4 | 9.6 | 14.0 | -1.8 | 8.3
O=C(NCc1ccco1)c1ccc2c(c1)N(Cc1cccc(Cl)c1)C(=O)c1ccccc1S2 | 18.2 | 11.9 | 13.0 | 37.9* | -27.1
Cc1ccccc1CNC(=O)c1ccc(-c2ccc(N3CCCC3)nn2)cc1 | -12.5 | 4.2 | 3.7 | 47.7* | -3.3
O=C(Nc1nc2c(s1)CN(C(=O)c1cc(-c3ccco3)on1)CC2)C1CC1 | 9.5 | 3.5 | -4.2 | 34.8* | -83.3
COc1ccc(C2C(C(=O)Nc3ccccc3OC)=C(C)Nc3nnnn32)cc1Br (configuration not stated) | 3.9 | 2.8 | -119.4 | 74.4* | 13.2
Cc1cc(=O)n2nc(-c3ccc(Cl)cc3)nc2n1CC(=O)N(C)Cc1ccccc1 | 9.2 | 14.6 | 1.6 | 17.7 | 27.6
CC(C)Cc1ccc(-c2cc(-c3ccc(C(F)(F)F)cc3)c(C#N)c(=O)[nH]2)cc1 | -0.2 | 0.5 | 11.5 | 16.4 | 15.0
COc1ccc2[nH]cc(S(=O)(=O)c3ccc(C#N)cc3)c(=O)c2c1 | 5.6 | 14.2 | 2.1 | 31.4* | 18.5
O=C(Cn1nc2c3c4c(sc3ncn2c1=O)CCCCC4)Nc1ccc(Cl)cc1F | 14.9 | 18.3 | 91.9* | 69.8* | 28.6
COc1ccc(CNC(=O)CN(C(=O)CCC(=O)Nc2ccccn2)c2ccc(OC)cc2)cc1 | 2.5 | 4.2 | -5.1 | 22.9 | 17.7
Cc1cc(C)c2cc(CN(Cc3cccnc3)C(=O)NCc3ccccc3)c(=O)[nH]c2c1 | -14.2 | -9.2 | -14.1 | -28.5 | -13.6
Cc1cc(C)n2c(SCC(=O)NCc3ccc4c(c3)OCO4)nnc2n1 | 4.7 | 14.2 | 12.4 | 16.6 | -7.3
CCC(=O)Nc1nc2cc(NS(=O)(=O)c3ccc(C)cc3)ccc2s1 | -10.4 | -4.7 | 3.4 | -0.6 | -25.2
Cc1ccc(CNC(=O)CCC(=O)NCc2ccc3c(c2)OCO3)o1 | 3.6 | 6.2 | -17.5 | 38.5* | 20.1
Cc1ccc(C(=O)N2CCOC(c3ccccc3)C2)cc1C (configuration not stated) | 2.4 | -2.3 | -1.4 | -3.0 | -8.1
CC1(C)Cc2nc3ncn(Cc4ccc(Cl)cc4)c(=O)c3cc2CO1 | -1.8 | 1.7 | -8.2 | 0.9 | -50.6
O=C(Cn1c(=O)cnc2ccccc21)NCCc1ccc(Cl)cc1Cl | 2.9 | -0.2 | 13.2 | 5.5 | 4.7
COc1cccc(C2c3[nH]c4ccccc4c3C[C@@H]3C(=O)N(C4CCCCC4)CC(=O)N23)c1OC (some centres not stated) | -6.4 | -8.8 | -3.0 | -5.9 | -26.8
c1ccc(-c2nnc3n2-c2ccccc2SC3)cc1 | 10.0 | 15.1 | 11.1 | 17.2 | 31.1*
CCc1nc(-c2cccc(NC(=O)C3CC(=O)N(c4ccccc4)C3)c2)no1 (configuration not stated) | 17.1 | 7.9 | 22.0 | 16.3 | 29.9
Cn1cc2nc(SCC(=O)NCc3ccccc3Cl)n(CC3CC3)c(=O)c2n1 | -0.3 | 14.5 | 42.2* | 29.6 | 31.5*
COc1cccc(Nc2nc(NCCc3ccccc3)nc3c2cnn3C)c1 | -12.8 | -5.1 | -3.4 | -0.4 | -35.9
Cn1c2ccccc2c(=O)c2c(=O)n(Cc3ccccc3)c(-c3ccc(C(C)(C)C)cc3)nc21 | -6.8 | -7.4 | 5.5 | 49.9* | 2.3
SMILES | OTUD3 block | USP28 block | USP8 block | USP17 inh | USP30 block
O=C(Nc1cccc(-c2noc(C3CC3)n2)c1)C1CC(=O)N(c2ccccc2)C1 (configuration not stated) | -6.1 | -4.3 | 35.7* | 40.4* | -3.2
COc1cccc(S(=O)(=O)N2CCCn3nnc(COCC4CC4)c3C2)c1 | 6.2 | -1.4 | 10.3 | 2.2 | 19.1
O=C(NCc1ccc(Cl)cc1)NCc1nnnn1-c1ccccc1 | 8.8 | 12.6 | -35.8 | 4.7 | 10.0
CC(C)c1cc(C(=O)N2CCCC2c2cc(C(C)C)on2)no1 (configuration not stated) | -0.4 | 0.5 | -34.6 | -0.3 | -1.6
Cc1nc(NCc2ccccc2F)ncc1C(=O)NCc1ccc2c(c1)OCO2 | -7.8 | -7.1 | -8.9 | -0.6 | -0.1
Cc1ccc2c(=O)c3c([nH]c2c1C)CCN(CC(=O)NCc1ccccc1)C3 | 1.3 | 18.1 | -5.9 | 72.3* | 40.1*
O=C(Nc1ccccc1)c1ccnc(Nc2ccc(F)cc2)c1 | 2.1 | 9.1 | 40.3* | 30.2* | 7.4
COc1ccc(CCNC(=O)c2c(N)n(-c3cccc(Cl)c3)c3nc4ccccc4nc23)cc1 | -29.3 | -21.8 | 61.5* | 64.7* | -102.0
CCOc1ccc(NC(=O)CSCc2nc(-c3ccc(OC)c(OC)c3)no2)cc1 | 12.9 | 20.1 | 34.3* | 47.0* | -13.6
O=C(c1cnc2n1CC(c1cccc(C(F)(F)F)c1)CC2)N1CCNCC1 (configuration not stated) | 6.7 | 4.2 | -0.8 | -39.2 | 30.2*
O=C(Cn1cc(C(=O)C(F)(F)F)c2ccccc21)N1CCc2ccccc21 | 23.4 | 27.8 | 68.4* | 52.3* | 36.8*
Cc1ccccc1C(=O)N1CCCC2(CCCN2C)C1 (configuration not stated) | 13.2 | 14.7 | 3.7 | 5.0 | 5.0
Cc1ccc(-n2ncc3c(N4CCC(C)CC4)ncnc32)cc1Cl | 0.5 | -8.6 | 2.9 | 19.4 | 2.7
CC(C)(C)OC(=O)N1CCN(C(=O)c2cc3c(s2)CN(C2CC2)C3)CC1 | 0.3 | 4.6 | 0.6 | 5.5 | -5.7
COc1ccc(OCC(=O)N2CCc3cc(-c4noc(C)n4)ccc32)cc1 | 4.8 | 7.9 | -0.8 | 35.0* | 2.7
Cc1c(C(=O)N2CCCC2)cnn1-c1cc(-c2nc(C(C)C)no2)ccn1 | 6.7 | 4.9 | 3.9 | 5.6 | 18.8
NS(=O)(=O)c1ccc(CCNC(=O)Cc2cc(-c3ccc(F)cc3F)on2)cc1 | 3.0 | 21.6 | 40.4* | 8.4 | -8.4
O=C(COc1nc2ccccc2nc1N1CCOCC1)Nc1ccc(F)cc1 | 15.7 | 7.0 | 19.6 | 20.9 | 38.4*
O=C(Nc1cc(S(=O)(=O)N2CCOCC2)ccc1N1CCCC1)c1cc2ccccc2oc1=O | -2.0 | -16.7 | 1.0 | -6.9 | -7.4
